Drawing on PubChem BioAssay (NCI), this text covers growth inhibition for 20 molecules.

The nature of test [1]: NCI Yeast Anticancer Drug Screen. Data for the rad50 strain (AID 155).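 Also: 0% = growth of vehicle-only cultures of the same strain.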 The note with it: S. cerevisiae rad50 strain growth inhibition; at 50.0 µM; active compounds read high. In a few lines:
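Genetically altered yeast (DNA repair pathway); compound treatment; growth inhibition vs vehicle ctrl.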

Test [2] in a line: NCI Yeast Anticancer Drug Screen. Data for the mec2-1 strain (AID 157). The note with it: S. cerevisiae mec2-1 strain, at 50.0 µM, active compounds read high. In outline:
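mec2-1 yeast strain, carrying an alteration in DNA damage repair or cell cycle control, was exposed to compounds; growth inhibition was measured relative to vehicle-treated controls.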

The nature of test [3]: NCI Yeast Anticancer Drug Screen. Data for the sgs1 mgt1 strain (AID 161).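 Also: 0% = growth of cultures given vehicle only.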 The note with it: S. cerevisiae sgs1 mgt1 strain, at 50.0 µM, active compounds read high. In a few lines: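 Growth of a repair-deficient yeast mutant was monitored after compound treatment and expressed as inhibition relative to vehicle-treated cultures.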
The nature of test [4]: NCI Yeast Anticancer Drug Screen. Data for the cln2 rad14 strain (AID 165).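 Also: 0% = growth equal to vehicle treated cultures.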 As to conditions: S. cerevisiae cln2 rad14 strain, at 50.0 µM, active compounds read high. In a few lines:
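Yeast carrying cln2 and rad14 alterations (cell cycle control and DNA damage repair) were exposed to compounds. Growth inhibition was measured against vehicle-treated controls.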

The nature of test [5]: NCI Yeast Anticancer Drug Screen. Data for the bub3 strain (AID 167). The note with it: S. cerevisiae bub3 mutant strain, at 50.0 µM, active compounds read high. In outline:
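Yeast carrying a defined mutation is treated with each compound, and growth is compared with that of vehicle-exposed cells to give inhibition.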

The nature of test [6]: NCI Yeast Anticancer Drug Screen. Data for the mlh1 rad18 strain (AID 175). The note with it: S. cerevisiae mlh1 rad18 strain growth inhibition; at 50.0 µM; active compounds read high. In outline: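 Growth inhibition of the yeast strain was measured after compound exposure and expressed relative to vehicle-treated controls. The strain carries defined defects in DNA damage repair.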

About 79,000 compounds went through this panel and 15% of them were active in at least one assay; those are over-represented in the sample as a whole. A number with no mark means an inactive call. The source made the active and inactive calls. Rule as the data show it: active = growth inhibition above about 70%; inactive = the rest.

For the molecule `Cn1ncc2c(NCc3ccccc3)ncnc21`, the growth inhibition was 13.2% in test [1]; 3.15% in test [2]; 23.1% in test [3]; -44% in test [4]; 2.7% in test [5]; 0.5% in test [6].

In the case of `O=S1(=O)C2CCCCCC2(N2CCOCC2)C1C1CCCCC1` (stereo not given), the growth inhibition in test [1] was 16.7%; in test [2] it was 22.4%; in test [3] it was -0.45%; in test [4], 25.4%; in test [5], 6%; in test [6], 15.1%.

With `Cc1ccc(OCC(=O)C2CSc3ccc(Cl)cc32)cc1` (stereo not given), the growth inhibition in test [1] was 67.8%; in test [2] it was 33%; in test [3] it was 26.4%; in test [4], 70.6% (active); in test [5], 75.7% (active); in test [6], 73.5% (active).

For the molecule `CN(C)CCNC(=O)c1cccc2c(Nc3ccc(S(N)(=O)=O)cc3)c3ccccc3nc12`, the growth inhibition is -43.7% in test [1]; 4% in test [2]; -43.1% in test [3]; 17.9% in test [4]; -23.6% in test [5]; 11.1% in test [6].

As for `Cc1cc(Cl)ccc1N=Cc1ccc(C=Nc2ccc(Cl)cc2C)cc1`, the growth inhibition in test [1] is 14.2%; in test [2], 3.6%; in test [3] it was -5.05%; in test [4], -1.55%; in test [5], 10.8%; in test [6] it was -0.5%.

Take `C=C1C(=O)OC2/C=C(\C)CC/C=C(/C=O)C(OC(=O)C(C)C)C(O)C12` (stereo not given): the growth inhibition in test [1] is -12.2%; in test [2], -55.4%; in test [3] it was 17.6%; in test [4] it was -7.25%; in test [5] it was -42.1%; in test [6], -31.6%.

On to `CC[N+](C)(CC)CCOC(C)=O`, for which the growth inhibition in test [1] is 8.55%; in test [2] it was -12.1%; in test [3] it was -5.95%; in test [4], 11.2%; in test [5] it was -6.5%; in test [6] it was 8.3%.

`CCCCCCCN(CCCCCCC)CC(O)c1cc2ccccc2c2cc(Br)ccc12` (stereo not given): the growth inhibition in test [1] was -52.9%; in test [2], -33%; in test [3] it was -41%; in test [4], -25%; in test [5], -69.1%; in test [6], -109%.

As to `CCCCCC[n+]1ccc(C(=O)c2ccccc2)cc1`, the growth inhibition in test [1] was 34.9%; in test [2] it was -5.8%; in test [3] it was 19.9%; in test [4], 7.9%; in test [5], 0.45%; in test [6], 32.6%.

Consider `Cc1c(C(N)=O)c(-c2ccccc2)c(-c2ccccc2)n1Nc1ccccc1`, for which the growth inhibition in test [1] is 16.9%; in test [2] it was -2.65%; in test [3], 13.7%; in test [4], 11.9%; in test [5], -5.05%; in test [6] it was 23.7%.

Regarding `C1CCC(CCC2CCCC[N-]2)[N-]C1.[I][Co][I]` (stereo not given), the growth inhibition was 48.3% in test [1]; 27.9% in test [2]; 47% in test [3]; -3% in test [4]; 33.7% in test [5]; 43.5% in test [6].

Consider `NCC(O)c1cc(I)c(Oc2ccc(O)cc2)c(I)c1` (stereo not given), for which the growth inhibition in test [1] was 7.65%; in test [2] it was -19.8%; in test [3], -22.6%; in test [4], 12.3%; in test [5], -1.35%; in test [6], -11.5%.

With `CCn1c(C)nc2c(N)cccc2c1=O`, the growth inhibition in test [1] was 24.4%; in test [2], -4.75%; in test [3] it was -7.9%; in test [4], -6.6%; in test [5] it was -11%; in test [6], 2.75%.

`COc1ccc(Cc2cc(OC)c(OC)c(OC)c2)cc1`: the growth inhibition is 13.2% in test [1]; -0.3% in test [2]; 7.7% in test [3]; 0% in test [4]; 31.8% in test [5]; -27.6% in test [6].

Regarding `N=c1nc2n(cc1F)[C@@H]1O[C@H](CO)[C@@H](O)[C@@H]1O2`, the growth inhibition in test [1] is 13.4%; in test [2], -3.75%; in test [3], 4.3%; in test [4], 8.55%; in test [5] it was 12.6%; in test [6] it was -12.2%.

As for `N=c1sc2ccccc2n1CC(=O)O`, the growth inhibition in test [1] was 2.2%; in test [2], -16.5%; in test [3], -13.3%; in test [4], -22.6%; in test [5] it was 3.85%; in test [6] it was -41.2%.

In the case of `C[n+]1nnn(/N=C\c2ccccc2)c1N`, the growth inhibition in test [1] was -3.55%; in test [2] it was 11.8%; in test [3], 10.1%; in test [4] it was -0.95%; in test [5] it was 8.75%; in test [6] it was 11.6%.

With `CC(C)SSC(=O)N1CCCC1C(=O)O` (stereo not given), the growth inhibition in test [1] is -1.6%; in test [2], 3.05%; in test [3] it was -5.45%; in test [4], -30.9%; in test [5] it was -1%; in test [6], -1.7%.

As for `CCOC(=O)N(CCCl)C(=O)C(C)C`, the growth inhibition in test [1] was -21.6%; in test [2], -39.1%; in test [3], -10.6%; in test [4], 24.8%; in test [5] it was -25.2%; in test [6], -11.1%.

As to `COc1ccc(CCNC(=O)CC2CCN(Cc3ccccc3)CC2)cc1OC`, the growth inhibition is 3.65% in test [1]; 1.15% in test [2]; 5.2% in test [3]; -3.75% in test [4]; -3.45% in test [5]; -1.5% in test [6].
